# Hits are enriched below; roughly 1.9% of the tested compounds scored in any of these assays.
# PGE2 EP2 inh = human EP2 receptor antagonists, primary screen, TR-FRET cAMP, C6 glioma cells; C6 glioma cells expressing human EP2; cells stimulated with saturating PGE2; inhibition, % at 25 µM; 0.52% of 260,000 active;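 active = percent inhibition above 40 after rounding to a whole number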;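 note: rat C6 glioma host cells with rolipram phosphodiesterase inhibitor present; the protocol text gives 20 µM as final concentration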
# S1P3 antag = S1P3 receptor antagonists, primary screen, cell-based; Sphingosine 1-phosphate receptor 3 (Homo sapiens), Q99500; CHO S1P3 NFAT-BLA reporter, FRET fluorescence, antagonist mode; inhibition, % at 4.98 µM; 0.27% of 170,000 active;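 active = inhibition above the plate cutoff, the mean inhibition of test wells on that plate plus 3 SD, cut at about 28% in these data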;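 note: cells challenged with S1P at its EC80 of 0.8 µM; blue over green emission ratio from cleaved BLA substrate after 4 h stimulation; 0% = S1P-stimulated wells and 100% = unstimulated DMSO-only wells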
# S1P4 antagonist = S1P4 receptor antagonists, primary screen, cell-based | inhibition, % at 4.98 µM | Sphingosine 1-phosphate receptor 4 (Homo sapiens), O95977 | 0.26% of 220,000 active | S1P4-expressing cells, antagonist mode, reporter read-out | AID 1510, 2009; in the data active = inhibition above about 29%;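 note: 0% = wells stimulated with agonist and 100% = vehicle wells without agonist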
# Target sequence (O95977 whole entry, looked up): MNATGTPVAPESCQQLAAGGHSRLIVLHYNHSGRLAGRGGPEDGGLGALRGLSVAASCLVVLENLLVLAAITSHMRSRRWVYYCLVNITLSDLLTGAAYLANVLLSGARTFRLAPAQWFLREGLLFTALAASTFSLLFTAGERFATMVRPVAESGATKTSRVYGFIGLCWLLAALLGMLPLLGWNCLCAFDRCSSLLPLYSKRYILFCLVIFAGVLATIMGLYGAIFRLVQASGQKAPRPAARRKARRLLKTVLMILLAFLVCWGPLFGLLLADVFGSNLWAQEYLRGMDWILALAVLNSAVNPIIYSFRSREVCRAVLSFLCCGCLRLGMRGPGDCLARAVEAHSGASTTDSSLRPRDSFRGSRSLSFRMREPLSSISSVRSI
# S1P4 agonist = S1P4 receptor agonists, primary screen, cell-based; S1P4-expressing cell line, agonist reporter assay; activation, % at 4.98 µM; 0.35% of 220,000 active; Sphingosine 1-phosphate receptor 4 (Homo sapiens), O95977; in the data active = activation above about 11%;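 note: 0% = DMSO vehicle and 100% = reference agonist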
# EP2 modulator = EP2 receptor modulators, cAMP readout, primary screen, cell-based, HTRF cAMP, PGE2 stimulation | Prostaglandin E2 receptor EP2 subtype (Homo sapiens), P43116 | EP2-expressing cells, cAMP HTRF FRET, PGE2 co-stimulation | induction, % at 25 µM | 0.83% of 260,000 active;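 active = compounds whose cAMP rise, as percent of the full-agonist control response, exceeds 60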;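 note: rat C6 glioma line stably carrying human EP2 under a CMV promoter; the protocol text gives 20 µM as final concentration; 100% = response of wells given 1 µM PGE2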
# EP2 cAMP induct = cAMP induction in EP2, EP4, beta2-AR and parental cells, confirmation, counter-screen for EP2 modulator project, cell-based, five parallel assays, C6 glioma, HEK293; shares compounds with EP2 modulator; cAMP HTRF induction; plus low (about EC15) PGE2 agonist; calls only at 20 µM (by protocol); 47% of 1,300 active; AID 1080, 2008;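 active = cAMP induction above 50% in the main assay while under 30% in all four parallel counter assays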;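 note: rat C6 glioma cells stably expressing human EP2 receptor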
# * hit, by the source's call; i = inactive; x = not tested or not shown; + = active, no number; ! = repeats disagree.
SMILES,PGE2 EP2 inh,S1P3 antag,S1P4 antagonist,S1P4 agonist,EP2 modulator,EP2 cAMP induct
CCc1ccccc1NC1c2ccccc2C(=O)N1c1cc(C)ccn1 (centres undefined),9,-18,-3,0,81*,i
CC1=C(/C=C/C(C)=C/C=C/C(C)=C/C(=O)O)C(C)(C)CCC1,14,-21,-1,0,62*!,+
CCCCn1c(Nc2ccccc2)nc2ccccc21,6,x,4,0,16,x
CC1CCN(c2nc(-c3ccccc3O)nc3ccccc23)CC1,10,x,-9,-2,31,x
Cc1cc2c(o1)CCc1sc(N(C)C(=O)CCn3ncc4ccccc43)nc1-2,3,x,x,x,-17,x
Cc1nn(Cc2c(Cl)cccc2Cl)c(C)c1C(=O)NCc1ccc(C)n1C,4,x,-6,0,75*,i
CCOC(=O)c1c(N)sc2c1CCC(CC)C2 (centres undefined),11,x,12,3,66*,i
N#CC1=C(N)SC(N)=C(C#N)C1c1ccoc1,34,-6,-15,1,68*,i
c1ccc(CCc2cccnc2)nc1,12,x,x,x,74*,i
Cc1ccc(-n2c(=O)c(C#N)cc3c(=O)n4ccccc4nc32)cc1,5,-20,-10,2,8,x
CC(C)NC(=S)N/N=C1\CCCCC1C1CCCCC1 (centres undefined),0,x,7,0,81*,+
Cc1cc(C)c(S(=O)(=O)NCc2ccncc2)c(C)c1,7,x,-13,1,-13,x
Nc1nc2ccccc2n1CCCOc1ccccc1Cl,4,x,x,x,-66,x
CC1(C)N=C(N)N=C(N)N1c1ccccc1,13,x,-4,1,28,x
S=c1[nH]nc(-c2ccco2)n1/N=C/c1ccc(Cl)cc1Cl,4,x,-12,1,78*,+
O=C(c1cc2sccc2n1Cc1ccccc1)N1CCCc2ccccc21,4,x,-3,-2,69*,+
CCOC(=O)C1=CN(CC2CCCO2)C=C(C(=O)OCC)C1c1ccccc1C(F)(F)F (centres undefined),5,-33,-5,1,74*,i
CC1CN(c2cc(-c3ccccc3)c3ccccc3n2)CC(C)O1 (centres undefined),10,x,-3,0,54,x
CCOc1ccc(OCC)c(NC(=O)CN2CCN(c3cc(C)ccc3C)CC2)c1,11,x,-10,1,78*,+
Cc1ccc2nc(SCC(=O)N3c4ccccc4CC3C)c(C)cc2c1 (centres undefined),14,x,-5,-2,42,x
Clc1ccc(Cl)c(Nc2ccnc(SCc3ccccc3)n2)c1,36,x,x,x,62*,i
COc1ccc2c(c1)O[C@@H](c1cccc(C(F)(F)F)c1)[C@H](OC(=O)NCCc1ccc(OC)c(OC)c1)C2=O,x,-6,-18,1,39,x
O=C(Nc1cccnc1)c1ccccc1F,7,2,-17,0,6,x
N#Cc1c(NC(=O)c2cc(-c3ccccc3)on2)sc2c1CCC2,8,x,x,x,-27,x
O=C(O)CCn1cnc2sc3c(c2c1=O)CCCC3,23,x,x,x,-2,x
SMILES,PGE2 EP2 inh,S1P3 antag,S1P4 antagonist,S1P4 agonist,EP2 modulator,EP2 cAMP induct
CSc1nc(Nc2ccccc2)c2ccccc2n1,11,x,x,x,-38,x
COc1ccc(OC)c(-c2cnc(OC(C)(C)C)nc2OC(C)(C)C)c1,8,9,-6,0,70*,i
O=C(NC1(c2ccc3c(c2)OCO3)CCCC1)c1n[nH]c2c1CCCC2,4,x,x,x,-73,x
CCOC(=O)c1c(/N=C/C2C(=O)CC(C)(C)CC2=O)sc2c1CCCC2,5,14,-14,1,34,x
Cc1ccsc1-c1nc(CN2CCN(C)C(=O)[C@@H]2C)c(C)o1,10,0,2,2,18,x
CCCn1c2ccccc2c2nc3ccccc3nc21,20,26,-18,1,78*,+
CSc1nnc2c3ccccc3c3ccccc3c2n1,x,x,11,1,76*,+
c1ccc(-c2cc(-c3ccncc3)nc3ccc4ccccc4c23)cc1,5,4,4,-1,99*,+
N#Cc1c(-c2ccsc2)cc(-c2ccc(Cl)c(Cl)c2)[nH]c1=O,5,x,x,x,8,x
